Laboratory results as given in PubChem BioAssay (NCI).
This is part of a sample that, as a whole, favours compounds with a hit. Of some 79,000 tested, about 15% had one in any assay. Values without a mark were called inactive. Activity calls are given as the source filed them. Rule as the data show it: active = growth inhibition above about 70%; inactive = the rest.

Columns and labels:
[1] = NCI Yeast Anticancer Drug Screen. Data for the rad52 strain (AID 147);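 also: 0% = growth of vehicle-treated control cultures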; settings: S. cerevisiae rad52 mutant growth inhibition, active compounds read high
How it was run: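 Vehicle-treated cultures served as the reference for growth inhibition of compound-exposed yeast bearing a DNA repair mutation.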

[2] = NCI Yeast Anticancer Drug Screen. Data for the wt1 strain (AID 149);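 also: 0% = growth of vehicle-treated wt1 cultures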; settings: S. cerevisiae wt1 strain (SPY 50644) growth inhibition, active compounds read high
How it was run: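 Growth inhibition read against vehicle controls after compound exposure of the wt1 yeast strain.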

[3] = NCI Yeast Anticancer Drug Screen. Data for the rad50EPP+ strain (AID 151);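 also: 0% = growth of vehicle-treated control cultures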; settings: S. cerevisiae rad50 mutant strain, active compounds read high
How it was run: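 In this screen, rad50EPP+ yeast were exposed to compounds. Growth inhibition was scored against vehicle-treated controls.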

[4] = NCI Yeast Anticancer Drug Screen. Data for the mgt1 strain (AID 153); settings: S. cerevisiae mgt1 mutant growth inhibition, active compounds read high
How it was run: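 mgt1 strain exposed; growth vs vehicle control recorded as inhibition.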

[5] = NCI Yeast Anticancer Drug Screen. Data for the rad50 strain (AID 155);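 also: 0% = growth of vehicle-only cultures of the same strain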; settings: S. cerevisiae rad50 strain growth inhibition, active compounds read high
How it was run: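 Readout: growth inhibition relative to vehicle-treated cultures. Compound exposure was carried out in a genetically defined yeast strain deficient in DNA damage repair.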

[6] = NCI Yeast Anticancer Drug Screen. Data for the mec2-1 strain (AID 157); settings: S. cerevisiae mec2-1 strain, active compounds read high
How it was run: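 Vehicle-treated cultures served as reference for growth inhibition of compound-exposed mec2-1 yeast.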

[7] = NCI Yeast Anticancer Drug Screen. Data for the rad14 strain (AID 159);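 also: 0% = growth of vehicle-treated control cultures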; settings: S. cerevisiae rad14 strain growth inhibition, active compounds read high
How it was run: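 Growth inhibition vs vehicle controls; genetically altered yeast strain (DNA damage repair defect) treated with test compounds.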

[8] = NCI Yeast Anticancer Drug Screen. Data for the sgs1 mgt1 strain (AID 161);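 also: 0% = growth of cultures given vehicle only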; settings: S. cerevisiae sgs1 mgt1 strain, active compounds read high
How it was run: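 Genetically altered yeast, compound exposure, growth inhibition relative to vehicle.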

[9] = NCI Yeast Anticancer Drug Screen. Data for the cln2 rad14 strain (AID 165);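 also: 0% = growth equal to vehicle treated cultures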; settings: S. cerevisiae cln2 rad14 strain, active compounds read high
How it was run: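 Each compound was tested on cln2 rad14 yeast. Inhibition of growth was calculated against vehicle-exposed controls.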

[10] = NCI Yeast Anticancer Drug Screen. Data for the bub3 strain (AID 167); settings: S. cerevisiae bub3 mutant strain, active compounds read high
How it was run: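 Readout: yeast growth inhibition, expressed relative to vehicle-only wells. The test organism is a mutant strain from a panel with lesions in DNA repair or checkpoint genes.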

[11] = NCI Yeast Anticancer Drug Screen. Data for the wt2 strain (AID 169);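 also: 0% = growth of vehicle-treated yeast cultures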; settings: S. cerevisiae wt2 strain growth inhibition, active compounds read high
How it was run: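 Inhibition of yeast growth was determined after compound treatment, normalised to controls receiving only vehicle.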

[12] = NCI Yeast Anticancer Drug Screen. Data for the mlh1 strain (AID 171);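 also: 0% = growth of vehicle-treated control cultures of the same strain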; settings: S. cerevisiae mlh1 strain growth inhibition, active compounds read high
How it was run: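 Vehicle-normalised growth inhibition of a repair- or checkpoint-altered yeast strain following compound treatment.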

[13] = NCI Yeast Anticancer Drug Screen. Data for the sgs1 strain (AID 173);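 also: 0% = growth of vehicle-only control cultures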; settings: S. cerevisiae sgs1 mutant, active compounds read high
How it was run: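 Screen format: yeast with repair or checkpoint alterations, compound exposure, growth read relative to vehicle.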

[14] = NCI Yeast Anticancer Drug Screen. Data for the mlh1 rad18 strain (AID 175); settings: S. cerevisiae mlh1 rad18 strain growth inhibition, active compounds read high
How it was run: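 Vehicle-treated cultures served as the reference for growth inhibition in a yeast strain carrying DNA damage repair alterations exposed to each compound.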

[15] = NCI Yeast Anticancer Drug Screen. Data for the rad18 strain (AID 177); settings: S. cerevisiae rad18 mutant growth inhibition, active compounds read high
How it was run: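 Test articles were incubated with altered yeast defective in DNA damage repair. Results are given as inhibition of growth versus vehicle.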

[16] = NCI Yeast Anticancer Drug Screen. Data for the CLN2oe strain (AID 163);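 also: 0% = growth of vehicle-only control cultures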; settings: S. cerevisiae CLN2oe strain, active compounds read high
How it was run: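 Inhibition relative to vehicle-treated yeast is reported. Cells: strain with genetic alteration in cell-cycle control, grown with compound.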

[17] = at 5.0 µM (retest, dose inferred, filed as 0.5)
[18] = at 50.0 µM (retest, dose inferred, filed as 5.0)

COc1cc(N)ccc1Nc1c2ccccc2nc2ccccc12
growth inhibition ([1]; at 1.2 µM): -4% | growth inhibition ([1]; at 3.7 µM): 33% | growth inhibition ([1]; at 11.0 µM): 70% (active) | growth inhibition ([1]; at 33.0 µM): 82% (active) | growth inhibition ([1]; at 100.0 µM): 86% (active) | growth inhibition ([2]; at 1.2 µM): -17% | growth inhibition ([2]; at 3.7 µM): -16% | growth inhibition ([2]; at 11.0 µM): -19% | growth inhibition ([2]; at 33.0 µM): -17% | growth inhibition ([2]; at 100.0 µM): 69% | growth inhibition ([3]; at 1.2 µM): -9% | growth inhibition ([3]; at 3.7 µM): -11% | growth inhibition ([3]; at 11.0 µM): 10% | growth inhibition ([3]; at 33.0 µM): 59% | growth inhibition ([3]; at 100.0 µM): 88% (active) | growth inhibition ([4]; at 1.2 µM): 2% | growth inhibition ([4]; at 3.7 µM): 25% | growth inhibition ([4]; at 11.0 µM): 32% | growth inhibition ([4]; at 33.0 µM): 51% | growth inhibition ([4]; at 100.0 µM): 89% (active) | growth inhibition ([5]; at 1.2 µM): 6% | growth inhibition ([5]; at 3.7 µM): 32% | growth inhibition [5, 17]: 90% (active) | growth inhibition ([5]; at 11.0 µM): 74% (active) | growth inhibition ([5]; at 33.0 µM): 89% (active) | growth inhibition [5, 18]: 95% (active) | growth inhibition ([5]; at 50.0 µM): 36.3% | growth inhibition ([5]; at 100.0 µM): 91% (active) | growth inhibition ([6]; at 1.2 µM): -45% | growth inhibition ([6]; at 3.7 µM): -30% | growth inhibition [6, 17]: 20% | growth inhibition ([6]; at 11.0 µM): -27% | growth inhibition ([6]; at 33.0 µM): 2% | growth inhibition [6, 18]: 92% (active) | growth inhibition ([6]; at 50.0 µM): 42.4% | growth inhibition ([6]; at 100.0 µM): 84% (active) | growth inhibition ([7]; at 1.2 µM): -43% | growth inhibition ([7]; at 3.7 µM): -25% | growth inhibition ([7]; at 11.0 µM): -5% | growth inhibition ([7]; at 33.0 µM): 13% | growth inhibition ([7]; at 100.0 µM): 66% | growth inhibition [8, 17]: 58% | growth inhibition [8, 18]: 97% (active) | growth inhibition ([8]; at 50.0 µM): 84.9% (active) | growth inhibition [9, 17]: 40% | growth inhibition [9, 18]: 83% (active) | growth inhibition ([9]; at 50.0 µM): 80.8% (active) | growth inhibition ([10]; at 1.2 µM): 8% | growth inhibition ([10]; at 3.7 µM): 15% | growth inhibition [10, 17]: 42% | growth inhibition ([10]; at 11.0 µM): 14% | growth inhibition ([10]; at 33.0 µM): 28% | growth inhibition [10, 18]: 86% (active) | growth inhibition ([10]; at 50.0 µM): 63% | growth inhibition ([10]; at 100.0 µM): 85% (active) | growth inhibition ([11]; at 1.2 µM): 6% | growth inhibition ([11]; at 3.7 µM): 9% | growth inhibition ([11]; at 11.0 µM): 9% | growth inhibition ([11]; at 33.0 µM): 31% | growth inhibition ([11]; at 100.0 µM): 86% (active) | growth inhibition ([12]; at 1.2 µM): -24% | growth inhibition ([12]; at 3.7 µM): -15% | growth inhibition ([12]; at 11.0 µM): -16% | growth inhibition ([12]; at 33.0 µM): 11% | growth inhibition ([12]; at 100.0 µM): 80% (active) | growth inhibition ([13]; at 1.2 µM): -16% | growth inhibition ([13]; at 3.7 µM): 1% | growth inhibition ([13]; at 11.0 µM): -4% | growth inhibition ([13]; at 33.0 µM): 36% | growth inhibition ([13]; at 100.0 µM): 92% (active) | growth inhibition [14, 17]: 81% (active) | growth inhibition [14, 18]: 94% (active) | growth inhibition ([14]; at 50.0 µM): 65.7% | growth inhibition ([15]; at 1.2 µM): -2% | growth inhibition ([15]; at 3.7 µM): -11% | growth inhibition ([15]; at 11.0 µM): -4% | growth inhibition ([15]; at 33.0 µM): 7% | growth inhibition ([15]; at 100.0 µM): 82% (active)

Nc1ccc(S(=O)(=O)Nc2ccc(Nc3c4ccccc4nc4ccccc34)cc2)cc1
growth inhibition ([1]; at 1.2 µM): 21% | growth inhibition ([1]; at 3.7 µM): 69% | growth inhibition ([1]; at 11.0 µM): 88% (active) | growth inhibition ([1]; at 33.0 µM): 93% (active) | growth inhibition ([1]; at 100.0 µM): 95% (active) | growth inhibition ([2]; at 1.2 µM): 2% | growth inhibition ([2]; at 3.7 µM): 19% | growth inhibition ([2]; at 11.0 µM): 18% | growth inhibition ([2]; at 33.0 µM): 18% | growth inhibition ([2]; at 100.0 µM): 43% | growth inhibition ([3]; at 1.2 µM): 8% | growth inhibition ([3]; at 3.7 µM): 56% | growth inhibition ([3]; at 11.0 µM): 77% (active) | growth inhibition ([3]; at 33.0 µM): 76% (active) | growth inhibition ([3]; at 100.0 µM): 79% (active) | growth inhibition ([4]; at 1.2 µM): 4% | growth inhibition ([4]; at 3.7 µM): 4% | growth inhibition ([4]; at 11.0 µM): 3% | growth inhibition ([4]; at 33.0 µM): 13% | growth inhibition ([4]; at 100.0 µM): 50% | growth inhibition ([5]; at 1.2 µM): 22% | growth inhibition ([5]; at 3.7 µM): 66% | growth inhibition [5, 17]: 59% | growth inhibition ([5]; at 11.0 µM): 86% (active) | growth inhibition ([5]; at 33.0 µM): 93% (active) | growth inhibition [5, 18]: 87% (active) | growth inhibition ([5]; at 50.0 µM): 79.1% (active) | growth inhibition ([5]; at 100.0 µM): 94% (active) | growth inhibition ([6]; at 1.2 µM): 0% | growth inhibition ([6]; at 3.7 µM): 11% | growth inhibition [6, 17]: -24% | growth inhibition ([6]; at 11.0 µM): 6% | growth inhibition ([6]; at 33.0 µM): 19% | growth inhibition [6, 18]: 31% | growth inhibition ([6]; at 50.0 µM): 57.4% | growth inhibition ([6]; at 100.0 µM): 77% (active) | growth inhibition ([7]; at 1.2 µM): 7% | growth inhibition ([7]; at 3.7 µM): 18% | growth inhibition ([7]; at 11.0 µM): 14% | growth inhibition ([7]; at 33.0 µM): 25% | growth inhibition ([7]; at 100.0 µM): 58% | growth inhibition ([16]; at 1.2 µM): -29% | growth inhibition ([16]; at 3.7 µM): -5% | growth inhibition ([16]; at 11.0 µM): -15% | growth inhibition ([16]; at 33.0 µM): 4% | growth inhibition ([16]; at 100.0 µM): 33% | growth inhibition [9, 17]: -3% | growth inhibition [9, 18]: 7% | growth inhibition ([9]; at 50.0 µM): 13.8% | growth inhibition ([10]; at 1.2 µM): 8% | growth inhibition ([10]; at 3.7 µM): 31% | growth inhibition [10, 17]: -18% | growth inhibition ([10]; at 11.0 µM): 15% | growth inhibition ([10]; at 33.0 µM): 4% | growth inhibition [10, 18]: -4% | growth inhibition ([10]; at 50.0 µM): -22.1% | growth inhibition ([10]; at 100.0 µM): 39% | growth inhibition ([11]; at 1.2 µM): -42% | growth inhibition ([11]; at 3.7 µM): -39% | growth inhibition ([11]; at 11.0 µM): -38% | growth inhibition ([11]; at 33.0 µM): -30% | growth inhibition ([11]; at 100.0 µM): 60% | growth inhibition ([12]; at 1.2 µM): 4% | growth inhibition ([12]; at 3.7 µM): 24% | growth inhibition ([12]; at 11.0 µM): 23% | growth inhibition ([12]; at 33.0 µM): 24% | growth inhibition ([12]; at 100.0 µM): 60% | growth inhibition ([13]; at 1.2 µM): 8% | growth inhibition ([13]; at 3.7 µM): 17% | growth inhibition ([13]; at 11.0 µM): 24% | growth inhibition ([13]; at 33.0 µM): 43% | growth inhibition ([13]; at 100.0 µM): 79% (active) | growth inhibition [14, 17]: 0% | growth inhibition [14, 18]: 19% | growth inhibition ([15]; at 1.2 µM): 17% | growth inhibition ([15]; at 3.7 µM): 11% | growth inhibition ([15]; at 11.0 µM): 6% | growth inhibition ([15]; at 33.0 µM): 6% | growth inhibition ([15]; at 100.0 µM): 58%
